CCT chaperon mod: changes cytosolic chaperonin activity; purified chaperonin ATPase assay, HTRF ADP detection, 30 min; activity change, % (concentration not given with the values), hits read low; hit rate 0.3% among 360,000; in the data active = activity change below about -30%
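ATPase activity: ADP formed was measured by HTRF Transcreener (665/615 nm ratio) after 30 min at 37 deg C with 10 uM ATP. Compounds screened at one 76 uM concentration against 40 or 20 nM TRiC in Tris pH 7.4/KCl/MgCl2/DTT buffer.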
Nrf2 block: blocks Nrf2 signaling; A549 ARE-Fluc reporter, luciferase luminescence, 18-24 h; Potency, µM (highest dose often 46 µM), usual class: inhibitors; hit rate 2.1% among 360,000; also: nearly all actives have a fitted effect of over 60% in size
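Nrf2 function is reported as luminescence of an ARE-controlled luciferase in A549 cells. Compounds were tested at several concentrations, and a CellTiter-Fluor read on the same wells flagged cytotoxicity.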
A-T KAP1 phos: candidate therapy for ataxia-telangiectasia; F2112 A-T fibroblasts, KAP-1 phosphorylation AlphaLISA; neocarzinostatin DNA damage 30 min before lysis; Potency, µM (titrated, usually from 57.5 µM), hits mostly activators; AID 485349; hit rate 0.19% among 320,000; also: nearly all actives have a fitted effect of over 45% in size
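ATM-like activity read as KAP-1 phosphorylation via AlphaLISA donor/acceptor antibody pairs after lysis and 6 hr at 25C. Cells were ATM-null patient fibroblasts (F2112, hTERT), dosed 60 min, then exposed to the DSB inducer NCS for 30 min.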
TCR activator: T cell receptor activation | Potency, µM (top dose mostly 9.22 µM), actives largely listed as activators | primary human leukocytes, anti-CD3, IL-2 HTRF, 48 h | 330,000 tested, under 10 active
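Using a-CD3 beads without co-stimulation, primary human leukocytes were exposed to compounds for 48 hr. An HTRF IL-2 kit measured the cytokine, with europium-to-d2 energy transfer producing emission at 665nm upon 320nm excitation.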
A549 tox: A549 cytotoxicity, counter-screen for Nrf2 inhibitors | A549 ARE-Fluc cells, CellTiter-Fluor viability, 18-24 h | Potency, µM (highest dose often 46 µM), actives largely listed as inhibitors | hit rate 0.16% among 390,000 | AID 504648
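A549 ARE-Fluc cells in 5% FBS OPTI-MEM, 5000 cells/well, rested 2 h then exposed to compounds in concentration-response for 18-24 h at 37 °C. Viability by CellTiter-Fluor fluorescence (Ex 405/Em 525) after 30 min; luciferase luminescence (BugLite, 15 min, RT) read afterwards.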
Nrf2 ARE act: activates Nrf2 signaling. AREc32 ARE-luciferase reporter (MCF7-derived line), luminescence, 24 h. Potency, µM (highest dose often 46.1 µM), usual class: activators. hit rate 0.31% among 410,000; also: nearly all actives have a fitted effect of over 65% in size
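Reporter line AREc32 (ARE-Fluc), seeded overnight in OPTI-MEM with 5% FBS; compound pin-transferred, 24 hr at 37 deg C, 5% CO2; luminescent read-out.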
Each line names hits and unclear results; the compound was inactive in the other large screens. This is a sample that favours compounds with a hit; in the whole collection about 2.6% have one here. Unless noted, calls follow the shape of the dose curve; as a rule, active = well fitted curve in the direction sought with a large enough effect; inconclusive = small, poorly fitted or top-dose-only effect, or another doubt; inactive = no such curve, though single readings can be large; an effect the other way counts as inactive or inconclusive.

Clc1ccc(N2CCN(/N=C/c3cccnc3)CC2)cc1	Nrf2 block 8.2µM
O=[N+]([O-])c1cc([N+](=O)[O-])c2c(=Nc3ccccc3)n(-c3ccccc3)n(O)c2c1	Nrf2 ARE act 14µM
CC(=O)NS(=O)(=O)c1ccc(NC(=O)c2ccc(NC(=O)c3cccs3)cc2)cc1	none
CCC(C)(C)c1ccc(OCCCC[n+]2cccc(C)c2C)c(C(C)(C)CC)c1	Nrf2 block 5.8µM, A549 tox 12µM
N#Cc1c(NC(=O)C2CC(c3ccccc3O)=NO2)sc2c1CCC2 (stereo not given)	Nrf2 block inconclusive
CCCCC(=O)Nc1ccc2nc(SCC(=O)N3CCCC3)sc2c1	none (no result: CCT chaperon mod, A-T KAP1 phos, TCR activator)
COc1ccc(-c2noc(CCC(=O)Nc3cccnc3)n2)cc1	none
O=C1CCCC2=C1C(c1ccccc1Cl)N=C(Nc1nc3ccccc3o1)N2 (stereo not given)	none (no result: CCT chaperon mod, A-T KAP1 phos, TCR activator, Nrf2 ARE act)
COc1ccccc1NC(=O)c1sc2nc(-c3cc4cc(Cl)ccc4oc3=O)[nH]c(=O)c2c1C	none (no result: CCT chaperon mod, A-T KAP1 phos, TCR activator)
Cn1c(C(=O)N2CCN(c3ccc(Cl)cc3)CC2)cc2c(=O)[nH]c3ccccc3c21	Nrf2 block inconclusive
Cn1nc(-c2ccc(F)cc2)nc2c(=O)n(C)c(=O)nc1-2	Nrf2 block 2.3µM, A549 tox 2.9µM (no result: CCT chaperon mod, A-T KAP1 phos, TCR activator, Nrf2 ARE act)
Cc1ccc(NS(=O)(=O)c2ccc(-n3cccn3)cc2)cc1F	Nrf2 block 15µM
COc1cccc(CNC(=O)COCc2cc(-c3ccc4c(c3)OCO4)on2)c1	none (no result: CCT chaperon mod, A-T KAP1 phos, TCR activator)
O=C(CSc1ncc(-c2ccccc2)nn1)NCc1ccco1	CCT chaperon mod -92
N#Cc1c(-c2ccco2)cc(-c2ccc(F)cc2)nc1N	Nrf2 ARE act 1µM (no result: Nrf2 block)
O=C(Nc1ccccc1)OCCN1CCOCC1	none (no result: A-T KAP1 phos)
Cc1cccc2cc(COC(=O)COc3ccccc3)c(=O)[nH]c12	A-T KAP1 phos 22µM
O=C(/C=C/c1ccc(-c2cccc([N+](=O)[O-])c2)o1)N1CCOCC1	Nrf2 block inconclusive
CCCOc1ccc(C(=O)Nc2cccc(NC(=O)c3ccc(Cl)cc3Cl)c2)cc1	none (no result: CCT chaperon mod, A-T KAP1 phos, TCR activator)
Cc1ccc(N2CCN(/N=C/c3cccnc3)CC2)cc1	Nrf2 block inconclusive
Cc1ccc(C(=O)NN2C(=O)C3C4C=CC([C@@H]3C2=O)C42CC2)cc1 (stereo not given in full)	none
NS(=O)(=O)c1ccc(N2N=C(c3ccc(Br)cc3)CC2c2ccc(F)cc2)cc1 (stereo not given)	Nrf2 block 18µM, A-T KAP1 phos 40µM, A549 tox inconclusive
Cn1c(-c2cccc([N+](=O)[O-])c2)[n+](C)c2ccccc21	Nrf2 block inconclusive
CCCCCCCCCCCCCCCC[n+]1ccc(C(N)=O)cc1	Nrf2 block inconclusive
CC(=O)Nc1ccc(Oc2sc(C(=O)c3ccccc3)c(N)c2C#N)cc1	A549 tox inconclusive, Nrf2 ARE act 8.91µM (no result: Nrf2 block)
Oc1ccc(CNc2ccccc2)c2cccnc12	Nrf2 block 5.2µM
Cc1ccc(Cl)cc1N1CCN(c2ncnc3onc(C)c23)CC1	Nrf2 block 21µM (no result: CCT chaperon mod, A-T KAP1 phos, TCR activator)
COc1cccc(NC(=S)N2CCC(Cc3ccccc3)CC2)c1	Nrf2 block 18.4µM
CCOC(=O)COc1ccc(S(=O)(=O)N2CCN(c3ccc(F)cc3)CC2)cc1	none
CSC(=NS(=O)(=O)c1ccc(N)cc1)NS(=O)(=O)c1cccs1	none (no result: A-T KAP1 phos)
Cc1ccc(NC(=O)Cn2ncn3c(cc4ccccc43)c2=O)cc1C	none (no result: CCT chaperon mod, A-T KAP1 phos, TCR activator)
O=S(=O)(c1ccc(NC(=S)N2CCN(c3ccc(O)cc3)CC2)cc1)N1CCOCC1	Nrf2 block 12µM
COCCN(C(=O)CSc1nc2ccc(C)cc2[nH]1)c1c(N)n(Cc2ccccc2)c(=O)[nH]c1=O	CCT chaperon mod -38.8 (no result: TCR activator)
OC1(c2cccc(C(F)(F)F)c2)CCN(c2ncnc3c2[nH]c2ccc(F)cc23)CC1	Nrf2 block 12µM, A549 tox 21µM (no result: A-T KAP1 phos)
Cn1c(=O)c2c(nc(NCc3ccco3)n2CCc2ccccc2)n(C)c1=O	Nrf2 block 21µM
O=C(CSc1nncc2ccccc12)N1CCCCC1	Nrf2 block 10.3µM
CC(C)(C)c1ccc(-c2noc(CCC(=O)NCC3CCCO3)n2)cc1 (stereo not given)	Nrf2 block 0.58µM
CC1=C(C(=O)OC2CCCCCC2)C(c2ccc(Cl)cc2)CC(=O)N1 (stereo not given)	Nrf2 block inconclusive (no result: CCT chaperon mod, A-T KAP1 phos, TCR activator)
CN(CC(=O)NCc1ccc(Cl)cc1)S(=O)(=O)c1ccc2[nH]c3c(c2c1)CCCC3	Nrf2 block 16.4µM (no result: CCT chaperon mod, A-T KAP1 phos, TCR activator)
COc1ccc(O)c(C2Nc3ccccc3C(=O)N2Cc2ccccc2)c1 (stereo not given)	none (no result: CCT chaperon mod, A-T KAP1 phos, TCR activator, Nrf2 ARE act)
